An excerpt weighted towards active compounds, which were near 11% of everything screened.
IMPase Li cell: qHTS Assay for Identifying the Cell-Membrane Permeable IMPase Inhibitors: Potentiation with Lithium; CHO-M1 cells, IP1 TR-FRET (IP-One), carbachol + lithium; Potency, µM (titrated, usually from 59.4 µM), for inactives: top-dose activity, negative = IMPase inhibition, most hits filed as inhibitors; AID 1457, 2008; 210,000 tested, 0.35% active;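 also: IP1 builds up when IMPase is blocked and the TR-FRET signal falls; potency is read from the fitted curve at half-maximal effect; plate controls were basal vehicle for no effect and high inhibitor control for full effect; nearly all actives have a fitted effect of over 50% in size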
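Test compounds were applied to CHO-M1 cells previously cultured for 16–30 h at 2000 per well. A small lithium amount accompanied them; after 30 min at 37C, IP1 was quantified by TR-FRET.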
HPGD block: qHTS Assay for Inhibitors of HPGD (15-Hydroxyprostaglandin Dehydrogenase); 150,000 tested, 4.3% active; 15-hydroxyprostaglandin dehydrogenase [NAD(+)] (Homo sapiens), P15428; purified HPGD, NADH fluorescence kinetic, PGE2 substrate; AID 894, 2007; Potency, µM, without a hit: at the top dose activity change, negative = inhibition, most hits filed as inhibitors; active = well fitted inhibition curve with a large enough effect, not every such curve was filed as active; inconclusive = small, poorly fitted or top-dose-only effect, or another doubt; inactive = no such curve, though single readings can be large or run the other way; also: potency is read from the fitted curve at half-maximal effect
Target sequence (P15428 whole entry, looked up): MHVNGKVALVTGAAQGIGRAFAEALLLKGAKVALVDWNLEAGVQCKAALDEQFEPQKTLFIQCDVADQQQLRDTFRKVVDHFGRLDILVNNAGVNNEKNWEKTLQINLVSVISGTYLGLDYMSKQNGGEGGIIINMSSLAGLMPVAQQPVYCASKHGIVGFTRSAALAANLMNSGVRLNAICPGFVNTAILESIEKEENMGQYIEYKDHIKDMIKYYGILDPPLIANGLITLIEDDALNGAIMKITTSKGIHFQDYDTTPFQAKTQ
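20 nM HPGD preincubated 15 min at room temperature with compound in 50 mM Tris-HCl pH 8, 0.01% Tween 20. Started with 1 mM NAD+ and 30 uM prostaglandin E2; NADH fluorescence (360/450 nm) read 5 times over 30-s intervals, last minus first.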
ALDH1A1 block: qHTS Assay for Inhibitors of Aldehyde Dehydrogenase 1 (ALDH1A1). 220,000 tested, 7.3% active. Purified ALDH1A1, NADH fluorescence, propionaldehyde substrate. Aldehyde dehydrogenase 1A1 (Homo sapiens), P00352. Potency, µM (top dose mostly 75.3 µM), for the others: top-dose activity, negative = inhibition, usual class: inhibitors. AID 1030, 2008; active = well fitted inhibition curve with a large enough effect, not every such curve was filed as active; inconclusive = small, poorly fitted or top-dose-only effect, or another doubt; inactive = no such curve, though single readings can be large or run the other way;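 also: potency is read from the fitted curve at half-maximal effect; plate controls were no enzyme wells and a reference inhibitor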
Target sequence (P00352 whole entry, looked up): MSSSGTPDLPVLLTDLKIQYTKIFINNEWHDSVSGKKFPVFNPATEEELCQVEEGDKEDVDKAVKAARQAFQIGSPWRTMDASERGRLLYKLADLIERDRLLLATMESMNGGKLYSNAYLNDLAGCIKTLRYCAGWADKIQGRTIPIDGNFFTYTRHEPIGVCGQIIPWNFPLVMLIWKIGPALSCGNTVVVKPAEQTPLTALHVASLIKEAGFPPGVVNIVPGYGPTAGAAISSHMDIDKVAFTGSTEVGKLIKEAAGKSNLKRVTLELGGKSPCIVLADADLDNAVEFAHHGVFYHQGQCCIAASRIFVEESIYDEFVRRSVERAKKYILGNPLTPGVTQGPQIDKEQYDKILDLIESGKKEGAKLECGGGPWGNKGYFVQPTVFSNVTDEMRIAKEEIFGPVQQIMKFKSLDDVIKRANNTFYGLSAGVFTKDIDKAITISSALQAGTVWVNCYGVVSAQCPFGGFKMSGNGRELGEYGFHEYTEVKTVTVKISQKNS
IMPase inh: qHTS Assay for Identifying the Cell-Membrane Permeable IMPase Inhibitors. Inositol monophosphatase 1 (Rattus norvegicus), P97697. CHO-M1 cells, IP1 accumulation, HTRF TR-FRET ratio. inhibition (IP1 accumulation), % at 46.1 µM. 120,000 tested, under 10 active. AID 901, 2007; active = well fitted curve in the direction sought with a large enough effect in the signal ratio, not every such curve was filed as active; inconclusive = small, poorly fitted or top-dose-only effect, or a change in a side signal; inactive = no such curve, though single readings can be large or run the other way; the % refers to the signal ratio;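 also: cells stimulated with carbachol in lithium chloride buffer; plate controls were DMSO basal wells for no effect and reference inhibitor wells for full effect; higher means more IMPase inhibition seen as more IP1 and lower FRET ratio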
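Cellular IMPase inhibition is scored as a rise in cytosolic IP1, detected by competitive TR-FRET between d2-labelled IP1 and a europium anti-IP1 antibody. M1-expressing CHO cells were stimulated with carbachol for 30 min at 37C, with lithium (50 mM LiCl) present in the buffer.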
PNC inhibitor: High Content Assay for Compounds that inhibit the Assembly of the Perinucleolar Compartment | 140,000 tested, 3.1% active | activity change (PNC), negative = inhibition, % at 10 µM | PC3M PTB-GFP, PNC prevalence imaging, 16 h; stronger effect = lower value | AID 2417, 2010;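 active = readout at or below -70, meaning at least 70% loss of cells showing the perinucleolar compartment, a nuclear body marking cancer cells; inconclusive = readout between -30 and a set limit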;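 also: plate controls were DMSO wells for no effect and camptothecin positive control wells for full effect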
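Compounds are pinned in duplicate onto adhered PC3M cells stably expressing GFP-tagged PTB and incubated 16 h at 37 C. Cells are then fixed, nuclei stained with Hoechst, and PNC-positive cells counted.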
12-hLO inh: qHTS Assay for Inhibitors of 12-hLO (12-human lipoxygenase); 150,000 tested, 0.12% active; Polyunsaturated fatty acid lipoxygenase ALOX12 (Homo sapiens), P18054; Potency, µM (series often up to 57.1 µM), inactives show at the top dose activity change, negative = inhibition, actives largely listed as inhibitors; purified 12-hLO, xylenol orange hydroperoxide absorbance; also: potency is read from the fitted curve at half-maximal effect; nearly all actives have a fitted effect of over 55% in size
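Purified human 12hLO (150 nM final) was preincubated with compounds for 15 min at room temperature in 25 mM Hepes pH 7.0, 0.01% Triton X-100, then reacted with 40 uM arachidonic acid for 30 min. Hydroperoxide was detected with ferrous iron/xylenol orange.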
Active calls of the source: *; ? = inconclusive; nt = no result given; [ ] = another dose, or the depositor's remark. Unless noted, calls follow the shape of the dose curve; as a rule, active = well fitted curve in the direction sought with a large enough effect; inconclusive = small, poorly fitted or top-dose-only effect, or another doubt; inactive = no such curve, though single readings can be large; an effect the other way counts as inactive or inconclusive. Unless noted, % is scaled to controls: 0 for no effect and ±100 for the full control effect.

SMILES	IMPase Li cell	HPGD block	ALDH1A1 block	IMPase inh	PNC inhibitor	12-hLO inh
S=c1[nH]nc(-c2cc(-c3ccco3)[nH]n2)n1-c1ccccc1	-19%[38.3 µM]	20µM*	?	-8	61	-2%
O=[N+]([O-])c1ccc(Cl)c(/C=N/n2c(COc3ccccc3)n[nH]c2=S)c1	7%	8.9µM*	14µM*	nt	15	-1%
Cc1cc(C=O)c(C)n1-c1ccc2c(c1)OCO2	10%	nt	1.4µM*	nt	nt	nt
Cc1[nH]n(-c2ccccc2)c(=S)c1C=Nc1cccc([N+](=O)[O-])c1	3%[38.3 µM]	8.9µM*	5.6µM*	1	-22	32µM*
CC(C)CN(C)c1nc(N)c(C(=O)N=C(N)N)nc1Cl	13%	-15%	-12%	11	nt	5%
COC(=O)c1ccc(CSc2nc3sc(C(=O)O)c(C)c3c(=O)[nH]2)cc1	8%	nt	?	nt	nt	nt
O=C(CSc1nc2ccc(NC(=O)CSc3nnnn3-c3ccccc3)cc2s1)Nc1ccccc1	-7%	?	?	nt	3	-3%
S=c1[nH]nc(C2CCCCC2)n1/N=C/c1ccc(Br)s1	19%[38.3 µM]	5µM*	-8%	6	11	0%
COc1ccc(OC)c(-n2c(-c3cccc(O)c3)n[nH]c2=S)c1	-16%[38.3 µM]	?	10µM*	-6	?	-8%
Cn1c(=S)[nH]c2ccccc21	?	-24%	-15%	3	28	-1%
N#CCCN(C(=O)CN1C(=O)NC2(CCCC2)C1=O)c1ccccc1F	17%[38.3 µM]	-10%	7.9µM*	-9	37	6%
CSc1nc2cc(Cl)ccc2s1	-4%[38.3 µM]	1%	-5%	-4	-12	-5%
CC(C)N1C(=O)S/C(=C/c2ccc(Sc3nc4ccccc4[nH]3)o2)C1=O	13%	-27%	7.1µM*	14	?	-8%
O=C(NN1C(=O)C2C3CCC(O3)C2C1=O)c1ccc(Cl)cc1 (stereo unspecified)	-14%	3%	5%	nt	-15	0%
COc1cc(OC)c(C2Nc3ccccc3-c3nnc(SCc4ccccc4)nc3O2)cc1OC (stereo unspecified)	nt	nt	nt	-7	nt	nt
C=CCn1c(Cc2c[nH]c3ccccc23)n[nH]c1=S	3%[38.3 µM]	-23%	8.9µM*	10	12	-23%
O=C(COc1ccccc1)NC(=S)N1CCc2ccccc21	-1%	-23%	?	nt	-26	-2%
COC(=O)c1ccc(C(NC(=O)OCc2ccccc2)/C(=C/[C@@H](C)C(=O)N[C@@H](CO)Cc2ccccc2)c2cccnc2)cc1 (stereo partly specified)	-1%	-7%	-3%	nt	nt	-5%
CN(C)c1ncc2nc(-c3cccc(C#N)c3)c(=O)n(C[C@H]3CCCO3)c2n1	-4%	nt	?	nt	nt	nt
CCc1nc(N)c(C#N)c(-c2cccc3ccccc23)c1C	6%	-24%	8%	-5	-100*	1%
O=C(c1ccccc1)c1c[nH]c(C(=O)NCc2cccnc2)c1	1%[38.3 µM]	?	-1%	1	8	-1%
CCN(CC)S(=O)(=O)c1ccc(Cl)c(NC(=O)c2ccc(C#N)cc2)c1	3%	2%	?	nt	-97*	-1%
Cc1nonc1NC(=O)CSc1nnc(-c2ccoc2C)n1-c1cccc(Cl)c1	19%	-9%	10µM*	3	?	-7%
C=CCSc1nnc(Cc2c(C)[nH]c3ccccc23)o1	3%	-11%	2%	-11	-23	3%
COc1ccc2nc(SCC(=O)Nc3cc(C)on3)[nH]c2c1	18%[38.3 µM]	-11%	-5%	-7	-97*	4%
SMILES	IMPase Li cell	HPGD block	ALDH1A1 block	IMPase inh	PNC inhibitor	12-hLO inh
Cc1ccc(C2(c3ccc(C)cc3)CC2C(=O)Nc2ccc([N+](=O)[O-])cc2O)cc1 (stereo unspecified)	26%[38.3 µM]	14µM*	-9%	6	-18	-21%
Cc1[nH]n(-c2ccccc2)c(=O)c1C=Nc1cccc2cccnc12	2%	-19%	-10%	nt	-14	11%
c1ccc(-c2nnc(CSc3nnc(-c4cccs4)o3)o2)cc1	5%[38.3 µM]	16µM*	?	-7	24	3%
CCOc1ccc(NC(=O)/C(=C\c2ccc(OC(C)=O)c(OC)c2)NC(C)=O)cc1	7%	-14%	10µM*	nt	-13	1%
CC1(c2cnc(Nc3ccccc3)s2)CCC(=O)O1 (stereo unspecified)	-8%[38.3 µM]	-15%	18µM*	5	-29	-8%
CSc1nc(N)c2ncn([C@H]3O[C@H](COP(=O)(O)OP(=O)(O)OP(=O)(O)O)[C@@H](O)[C@@H]3O)c2n1	-7%	-1%	-1%	0	nt	-4%
COc1cc(OC)c(N(C)C(=O)c2cn(C3CCCC3)c(=O)c3c2c2ccccc2n3C)cc1Cl	nt	nt	nt	7	nt	nt
COc1cc2[nH]c(=S)nc(NCc3cccs3)c2cc1OC	4%	nt	11µM*	nt	nt	nt
COC(=O)c1cc(=O)[nH]c(SCc2cccc(C)c2)n1	-10%	-24%	-2%	nt	78	1%
Cc1cc(C)nc(NS(=O)(=O)c2ccc(NC(=O)c3ccc(S(=O)(=O)N4CCOCC4)cc3)cc2)n1	-1%[38.3 µM]	-7%	3%	3	-21	4%
CCC1CO/C(=C(\C(Cl)=C(Cl)Cl)[N+](=O)[O-])N1 (stereo unspecified)	4%	nt	-7%	nt	nt	nt
CS[C@@H](CC(=O)O)C(=O)O	-5%	-11%	-2%[13.5 µM]	nt	nt	3%[11.4 µM]
Nc1ncnc2c1ncn2CCOc1ccccc1	7%[38.3 µM]	-7%	-3%	-9	26	5%
CNC(=S)N/N=C1\C(=O)c2cccc3cccc1c23	22%[38.3 µM]	-16%	?	7	-11	5%
Cc1ccc(/C=N/n2c(-c3cccs3)n[nH]c2=S)cc1	12%[38.3 µM]	4.5µM*	?	3	60	-12%
Cc1c(CN(C)C)c2c(n1Cc1ccccc1)C(=O)c1ccc(Br)cc1-2	44%[38.3 µM]	-4%	10µM*	7	-10	-9%
COC(=O)[C@@]1(Cc2ccccc2)[C@H]2c3cc(C(=O)N4CCCC4)n(C)c3C[C@H]2CN1C(=O)c1ccccc1	1%	-6%	2%	nt	nt	-3%
CCOc1ccc2nc(SCC(=O)c3ccccc3)sc2c1	23%[38.3 µM]	-7%	5%	6	?	3%

Source: PubChem (National Center for Advancing Translational Sciences (NCATS))
